Screening data deposited in PubChem by National Center for Advancing Translational Sciences (NCATS).
HT1080-NT tox: qHTS for induction of synthetic lethality in tumor cells producing 2HG: qHTS for the HT-1080-NT fibrosarcoma cell line. HT-1080-NT fibrosarcoma viability, CellTiter-Glo ATP luminescence, 48 h. Potency, µM (series often up to 46.1 µM), without a hit: top-dose activity, negative = less viability, most hits filed as cytotoxic. hit rate 1.6% among 360,000;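 further: NT is the 2HG producing partner of a matched IDH1 knockdown line; potency means the concentration at half of the fitted maximal effect; 0% = DMSO-treated cells and -100% = media-only wells without cells; nearly all actives have a fitted effect of over 55% in size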
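Fibrosarcoma NT cells, 750 per well in 5% FBS RPMI, were exposed to compound for 48 hours. Viability: CellTiter-Glo luminescence.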
IL1B secr inh: qHTS for Inhibitors of Inflammasome Signaling: IL-1-beta AlphaLISA Primary Screen; THP-1 LPS/ATP IL-1B secretion, AlphaLISA, 16 h; active compounds read low; activity change, % at 57.5 µM; hit rate 4.7% among 360,000; in the data active means activity change below about -50%; inconclusive means mostly about -30% to -49%; further: on the % scale 0 is the no-effect control and ±100 the full control effect
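THP-1 cells pretreated 1 hr with compounds (up to 57.5 uM final), then stimulated with LPS (250 ng/mL final) plus ATP (1.25 mM final); secreted IL-1B measured by AlphaLISA after 16 hr, decreased signal indicating inhibition.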
TGFb inhibitor: qHTS for Inhibitors of TGF-b | HepG2 CAGA-GFP TGF-b/SMAD3 reporter, GFP fluorescence, 18 h; TGF-beta stimulated, 500 pg/mL final | Potency, µM (highest dose often 46.1 µM), for the others: top-dose activity, negative = inhibition, usual class: inhibitors | hit rate 1.2% among 410,000; further: potency means the concentration at half of the fitted maximal effect; on the % scale 0 is the no-effect control and ±100 the full control effect; nearly all actives have a fitted effect of over 65% in size
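TGF-beta reporter screen: HEPG2 CAGA-GFP, 1% FBS, 500 pg/mL TGF-beta final, 18 h; per-cell GFP summed per well; curves fitted and categorized by class.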
HepG2 tox: qHTS for Inhibitors of TGF-b: Cytotox Counterscreen; AID 588856, 2011; Potency, µM (titrated, usually from 46.1 µM), without a hit: at the top dose activity change, negative = cytotoxicity, hits mostly cytotoxic; hit rate 0.76% among 410,000; HepG2 CAGA-GFP viability, ATP luminescence, 18 h; further: potency means the concentration at half of the fitted maximal effect
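HepG2 CAGA-GFP cells (1000/well, DMEM with 1% FBS) received compound, then TGF-beta at 500 pg/mL final, and were incubated 18 hours at 37 degrees C. Viability was read by CellTiter-Glo luminescence. Media-only wells were set as complete cell-killing and DMSO as no toxicity.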
Giardia kill: Small Molecules that selectively kill Giardia lamblia: qHTS | Giardia lamblia trophozoite viability | activity change, % at 7.66 µM, hits read low | hit rate 0.15% among 340,000 | AID 540267, 2011; in the data active means activity change below about -80%; inconclusive means between about -30% and that limit;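 further: parasites exposed to compound for two days anaerobically before the ATP read; on the % scale 0 is the no-effect control and ±100 the full control effect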
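Compounds were tested on trophozoites seeded at 100 cells/well and held 48 hrs at 37 deg C anaerobically. An ATP-based luminescent kit measured the remaining live cells.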
HT1080 IDH1KD tx: qHTS for induction of synthetic lethality in tumor cells producing 2HG: qHTS for the HT-1080-IDH1KD cell line. HT-1080 IDH1 knockdown viability, ATP luminescence, 48 h. Potency, µM (highest dose often 46.1 µM), for the others: top-dose activity, negative = toxicity, actives largely listed as cytotoxic. hit rate 2% among 360,000;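 further: potency means the concentration at half of the fitted maximal effect; 0% = DMSO wells and -100% = cell-free medium wells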
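Using the IDH1-knockdown HT-1080 line run in the same batch and compound series as the NT line, viability after 48 h at 37 °C was determined by CellTiter-Glo luminescence and expressed as % activity.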
An asterisk follows results filed as active; ? = inconclusive; nt = no result shown; [ ] = another dose, or the depositor's remark. Sampled rows, rich in hits. Any-hit rate of the full collection: about 6.5%. Unless noted, the call rests on the fitted dose curve; in most records, active means well fitted curve in the direction sought with a large enough effect; inconclusive means small, poorly fitted or top-dose-only effect, or another doubt; inactive means no such curve, though single readings can be large; an effect the other way counts as inactive or inconclusive.

SMILES | HT1080-NT tox | IL1B secr inh | TGFb inhibitor | HepG2 tox | Giardia kill | HT1080 IDH1KD tx
COc1ccc(NC(=S)N/N=C/c2ccc(F)c(F)c2)cc1 | ? | 10.1 | -13.6% | -4.9% | 8.8 | 20.6µM*
CC[C@@H](C)[C@@H]1CN([C@@H](CN2CCC[C@H]2CN2C(N)=NC[C@H]2C(C)C)C(C)C)C(=N)N1CCc1ccc(Cl)c(Cl)c1 | -1.0% | -77.7* | 0.6% | -0.9% | -15.1 | -4.0%
C[C@H](CO)N1C[C@H](C)[C@@H](CN(C)S(=O)(=O)c2cn(C)cn2)Oc2c(NC(=O)Nc3ccc(C(F)(F)F)cc3)cccc2C1=O | 1.5% | 11.5 | -15.1% | -7.6% | -7.7 | -2.5%
COc1ccc(CN(C)C(=O)/C=C/c2ccc(S(=O)(=O)N3CCOCC3)cc2)cc1F | 2.1% | -13.8 | -13.7% | -28.8% | -15.0 | 0.4%
C=CCNc1nc(NCCNC(C)=O)c2sc(-c3ccccc3)cc2n1 | ? | -3.0 | 11.8% | -8.4% | nt | -25.7%
CCc1cc(Cn2nc(-c3ccccc3)cc2C(=O)NCc2ccc(C)cc2)on1 | 1.0% | -13.2 | -1.3% | -26.7% | 14.3 | 0.7%
Cc1cccc(NC(=O)CN2CCc3cc4c(cc3C2)OCCCO4)c1 | -0.1% | 30.9 | 8.6% | 2.9% | 22.0 | -10.7%
COc1cc(CNCc2cccs2)ccc1OCc1cccs1 | 8.8% | -83.9* | -3.2% | -31.6% | -1.2 | ?
O=C1CC(c2ccc3c(c2)OCO3)c2cc3c(cc2N1)OCCO3 (stereo not given) | -16.1% | -22.8 | -9.2% | -14.0% | 8.3 | -10.5%
CCOC(=O)N1CCC(NC(=O)c2ccc3c(c2)N=C(C)c2c(C)ccc(C)c2S3)CC1 | 2.06µM* | 14.5 | ? | -21.1% | -6.5 | 2.31µM*
COc1ccc(CN2CCNC(=O)C2CC(=O)NC2CCOCC2)cc1C (stereo not given) | 12.5% | 5.6 | 55.0% | 1.5% | 7.8 | 4.5%
N#CCC(=O)Nc1ccc(C(=O)OCC(=O)NC(=O)Nc2ccc3c(c2)OCCO3)cc1 | 4.1% | ? | 1.2% | -1.3% | 6.6 | 6.0%
CN(C)CCN(C(=O)/C=C/c1cccs1)c1nc2ccc(F)cc2s1 | ? | -66.5* | ? | -54.5% | 35.7 | ?
CCOC(=O)C(C#N)=C1CCC=C(C)C1 | 5.7% | 4.3 | -1.2% | 0.9% | nt | 3.1%
CC(C)(C)c1csc(NC(=O)Cn2c(=O)oc3ccccc32)n1 | -5.8% | 14.8 | -13.8% | 5.1% | 0.2 | -18.4%
CCOCCCN(C(=O)c1snc(C(N)=O)c1N)C(C(=O)NC(C)(C)C)c1ccc(Cl)cc1 (stereo not given) | 1.0% | 5.8 | -10.7% | 11.8% | 11.1 | -0.8%
OCCNc1nc(Nc2cccc(O)c2)nc2ccccc12 | -11.3% | -104.9* | ? | -1.6% | 4.4 | 0.0%
CCN(CC)CCN(C(=O)/C=C/c1cccs1)c1nc2ccc(Cl)cc2s1 | 13.2% | 13.2 | -6.7% | -7.5% | -28.5 | ?
O=C1CCCN1CC(O)CS(=O)(=O)Cc1ccc(Cl)c(Cl)c1 (stereo not given) | 7.1% | 0.1 | -3.0% | 4.1% | 19.6 | 5.0%
Cc1ccc2c(C)c(C(=O)N3CCN(Cc4ccc5c(c4)OCO5)CC3)oc2c1C | -11.3% | -77.5* | ? | -44.0% | -1.7 | -27.4%
CSc1nc2ccc(NC(=O)c3ccccn3)cc2s1 | 14.6µM* | -10.5 | -20.1% | -25.1% | ? | 11.6µM*
O=C(Nc1c(C(=O)c2ccccc2)oc2ccccc12)c1cc(-c2ccccc2O)n[nH]1 | ? | -10.6 | -18.4% | -12.0% | 4.2 | 18.4µM*
Cn1c(N)c(C(=O)COC(=O)c2ccc([N+](=O)[O-])o2)c(=O)n(C)c1=O | ? | -9.5 | 12.6µM* | -42.9% | -14.9 | -29.3%
Cc1onc(-c2ccccc2)c1C(=O)N/N=C/c1c[nH]c2ccccc12 | -5.7% | -71.9* | -17.5% | -89.7% | 22.9 | -29.2%
CCN1CCc2c(sc(NC(=O)c3ccc(S(=O)(=O)N4CCCC4)cc3)c2C(=O)NC)C1 | ? | -97.2* | ? | -74.7% | 7.8 | ?
SMILES | HT1080-NT tox | IL1B secr inh | TGFb inhibitor | HepG2 tox | Giardia kill | HT1080 IDH1KD tx
O=C(CCc1ccc(Oc2cc([N+](=O)[O-])cc([N+](=O)[O-])c2)cc1)N1CCCCCC1 | -13.3% | ? | 17.8µM* | -37.7% | -6.8 | -13.9%
COc1ccccc1-c1cc(C(=O)N/N=C/c2sccc2C)c2ccccc2n1 | -20.6% | -20.2 | -13.8% | -8.5% | -19.8 | -19.1%
O=C(Oc1c(Cl)cc(Cl)c2ccccc12)N1CCCC1 | -14.5% | 25.4 | -4.3% | -21.1% | -1.4 | -19.8%
C[C@H]1CN([C@@H](C)CO)C(=O)c2cccc(NC(=O)Nc3ccc(C(F)(F)F)cc3)c2O[C@@H]1CN(C)S(=O)(=O)c1ccc(Cl)cc1 | ? | ? | ? | -87.7% | 10.6 | 25.9µM*
CCOC(=O)C1CCN(C(=O)c2ccc3c(=O)n4nc(Nc5ccccc5OC)sc4nc3c2)CC1 | -13.8% | -52.2* | -4.1% | -12.4% | nt | -11.3%
CCCCCc1cc(=O)oc2c(C(CCN(CC)CC)c3ccc(N(C)C)cc3)c(OC)cc(OC)c12 (stereo not given) | 18.4µM* | 0.0 | ? | -108.6% | -21.7 | -25.0%
Cc1ccc(Cn2nc(C)c(NC(=O)c3cc(-c4ccc5c(c4)OCO5)on3)c2C)cc1 | 8.91µM* | 3.0 | -21.2% | 11.2µM* | -12.1 | ?
O=C(Cn1cc(SCc2ccc(C(F)(F)F)cc2)c2ccccc21)N1CCCC1 | nt | nt | ? | 10µM* | nt | nt
COc1ccc(NC(=S)c2ccccc2)cc1 | 2.7% | -81.5* | 4.3% | 4.6% | -12.7 | 6.8%
Cc1c(Cl)cccc1NC(=S)NCC1COc2ccccc2O1 (stereo not given) | 1.0% | -68.4* | ? | -23.5% | 4.6 | -17.9%
COc1cc(/C=C(\CC(=O)O)c2nc3ccccc3s2)cc(OC)c1O | -21.7% | 34.9 | -2.2% | 8.2% | -5.0 | -16.4%
CNC(=S)NNC(=O)c1cccn(Cc2ccc(Cl)c(Cl)c2)c1=O | 10.7% | -9.7 | -13.5% | 2.0% | -9.2 | -20.0%
CC(=O)c1ccc(NC(=O)NC2CCCCCCC2)cc1 | 8.5% | -66.0* | -13.7% | 0.5% | 7.1 | -1.3%
COc1ccc(/C=N/NC(=O)c2[nH]c3ccc(Br)cc3c2-c2ccccc2)c(C(=O)O)c1OC | 23.1µM* | 30.1 | -28.0% | -9.0% | 7.4 | 23.1µM*
Cc1ccc2nc(NC(=O)c3ccccc3F)sc2c1 | -6.5% | 6.0 | -2.1% | -1.7% | -20.3 | -2.3%
CCCCN(C(=O)C1CC(=O)N(CCc2ccc(OC)c(OC)c2)C1)c1c(N)n(CC(C)C)c(=O)[nH]c1=O (stereo not given) | 5.5% | -9.8 | -2.4% | -9.9% | 12.5 | 5.8%
Cc1cccc(OCCSc2nncn2C)c1 | 17.9% | 11.3 | 13.1% | 6.9% | -9.9 | 12.3%
